Data reported in PubChem BioAssay.
For some assays here: Potency and affinity values are given separately. Calls of active or inactive are those of the source. Unless noted, the rule behind the calls is not given here.

Columns and labels:
[1] = antimalarial activity against Dd2 strain (AID 2302;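 active = growth inhibition above 50% at the single 2 µM test dose, taken to imply half-maximal potency below 2 µM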;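 note: 0% = DMSO untreated growth and 100% = chloroquine plus artemisinin killed control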); details: P. falciparum Dd2 in RBCs, LDH growth readout, 72 h; at 2 µM; stronger effect = higher value
[2] = HepG2 cytotoxicity, primary screen, cytotoxicity control for P. falciparum antimalarial project, cell-based, ATP luminescence (AID 2303;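 active = inhibition above 50%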;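 note: 0% = DMSO wells and 100% = digitonin-killed cells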); details: HepG2 viability, 24-48 h, at 10 µM, stronger effect = higher value
[3] = target: L-lactate dehydrogenase (Plasmodium falciparum (isolate CDC / Honduras)) (UniProt Q27743); experiment: PfLDH activity inhibition – cell lysate, 3D7 strain, counter-screen for P. falciparum growth inhibition project (AID 2304);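 note: 0% = vehicle and 100% = reference inhibitor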; details: P. falciparum 3D7 crude extract, LDH APAD/NBT absorbance; at 2 µM; stronger effect = higher value
[4] = inhibition of 3D7 malaria parasite growth – strain 3D7 (AID 2306);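 note: 0% = DMSO wells and 100% = chloroquine plus artemisinin control wells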; details: P. falciparum 3D7 erythrocytic growth, LDH absorbance, 72 h; at 2 µM; stronger effect = higher value
[5] = target: Calcium-dependent protein kinase 1 (Plasmodium falciparum (isolate 3D7)) (UniProt P62344); experiment: PfCDPK1 kinase inhibitors, biochemical, TCAMS library (AID 1159585; cut-off not given, nearly all actives have IC50 up to about 0.98 µM;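 note: inhibitors leave more ATP so luminescence rises with inhibition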); details: recombinant PfCDPK1, Kinase-Glo ATP depletion luminescence
[6] = target: Plasmodium falciparum protein kinase 6 (PK6, PF3D7_1337100) (UniProt Q8IDW1); experiment: PfPK6 kinase inhibitors, biochemical, TCAMS library (AID 1159586); details: recombinant PfPK6, Kinase-Glo ATP depletion luminescence
[7] = target: Protein kinase 7 (PK7), Plasmodium falciparum 3D7 (PF3D7_0213400) (UniProt Q7YTF7); experiment: inhibition of Plasmodium PK7 catalytic activity – biochemical, TCAMS antimalarial set, Kinase-Glo luminescence (AID 1159587); details: recombinant PfPK7, Kinase-Glo ATP depletion luminescence
[8] = target: Calcium-dependent protein kinase 4 (Plasmodium falciparum (isolate 3D7)) (UniProt Q8IBS5); experiment: PfCDPK4 kinase inhibitors, biochemical, TCAMS library (AID 1159588; cut-off not given, nearly all actives have IC50 up to about 0.91 µM); details: recombinant PfCDPK4, Kinase-Glo ATP depletion luminescence
Chain of Calcium-dependent protein kinase 4 (Plasmodium falciparum (isolate 3D7)) (Q8IBS5 whole entry, looked up): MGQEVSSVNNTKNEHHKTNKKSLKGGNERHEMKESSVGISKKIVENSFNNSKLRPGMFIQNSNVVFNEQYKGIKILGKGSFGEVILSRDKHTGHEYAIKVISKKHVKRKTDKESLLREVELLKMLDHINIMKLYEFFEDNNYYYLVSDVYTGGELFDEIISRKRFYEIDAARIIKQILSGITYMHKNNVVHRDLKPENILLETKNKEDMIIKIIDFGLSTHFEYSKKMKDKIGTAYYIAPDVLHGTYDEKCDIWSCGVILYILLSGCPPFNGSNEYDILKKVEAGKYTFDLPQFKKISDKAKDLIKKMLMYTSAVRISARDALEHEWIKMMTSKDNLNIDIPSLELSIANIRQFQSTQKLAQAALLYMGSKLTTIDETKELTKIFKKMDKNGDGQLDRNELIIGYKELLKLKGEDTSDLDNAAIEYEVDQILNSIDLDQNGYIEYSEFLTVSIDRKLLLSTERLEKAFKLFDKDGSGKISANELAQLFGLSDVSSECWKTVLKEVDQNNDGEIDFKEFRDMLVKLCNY

Chain of L-lactate dehydrogenase (Plasmodium falciparum (isolate CDC / Honduras)) (Q27743 whole entry, looked up): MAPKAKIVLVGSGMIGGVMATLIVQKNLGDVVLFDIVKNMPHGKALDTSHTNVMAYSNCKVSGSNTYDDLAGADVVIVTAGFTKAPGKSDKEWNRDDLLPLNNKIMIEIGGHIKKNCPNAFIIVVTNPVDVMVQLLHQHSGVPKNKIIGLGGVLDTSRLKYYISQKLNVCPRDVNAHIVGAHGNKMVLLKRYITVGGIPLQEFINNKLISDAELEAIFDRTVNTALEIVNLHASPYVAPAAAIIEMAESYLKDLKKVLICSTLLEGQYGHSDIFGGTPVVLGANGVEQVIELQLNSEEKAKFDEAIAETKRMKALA
Chain of Protein kinase 7 (PK7), Plasmodium falciparum 3D7 (PF3D7_0213400) (Q7YTF7 1-343): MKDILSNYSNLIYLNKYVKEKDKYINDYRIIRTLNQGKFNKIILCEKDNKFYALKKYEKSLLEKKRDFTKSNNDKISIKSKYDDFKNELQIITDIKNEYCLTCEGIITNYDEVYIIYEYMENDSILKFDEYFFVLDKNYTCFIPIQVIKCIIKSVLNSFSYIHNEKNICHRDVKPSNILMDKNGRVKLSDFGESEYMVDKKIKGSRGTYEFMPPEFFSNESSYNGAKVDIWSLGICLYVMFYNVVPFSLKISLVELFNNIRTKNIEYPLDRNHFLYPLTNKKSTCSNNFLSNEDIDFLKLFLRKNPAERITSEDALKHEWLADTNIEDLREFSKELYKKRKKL
Chain of Calcium-dependent protein kinase 1 (Plasmodium falciparum (isolate 3D7)) (P62344 whole entry, looked up): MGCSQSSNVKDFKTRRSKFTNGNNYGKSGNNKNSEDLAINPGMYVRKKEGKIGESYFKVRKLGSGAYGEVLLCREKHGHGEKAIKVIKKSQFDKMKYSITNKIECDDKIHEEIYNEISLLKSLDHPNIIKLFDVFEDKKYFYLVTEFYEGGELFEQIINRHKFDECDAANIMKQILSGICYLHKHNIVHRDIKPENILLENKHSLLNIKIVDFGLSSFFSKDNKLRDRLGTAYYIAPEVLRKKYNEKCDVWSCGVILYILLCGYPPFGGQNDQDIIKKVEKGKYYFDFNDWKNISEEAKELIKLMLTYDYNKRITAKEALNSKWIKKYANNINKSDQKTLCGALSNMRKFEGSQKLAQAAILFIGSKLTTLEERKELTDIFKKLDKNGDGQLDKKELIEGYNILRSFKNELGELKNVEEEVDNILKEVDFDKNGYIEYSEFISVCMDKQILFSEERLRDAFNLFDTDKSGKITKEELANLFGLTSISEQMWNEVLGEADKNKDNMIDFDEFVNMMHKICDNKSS
Chain of Plasmodium falciparum protein kinase 6 (PK6, PF3D7_1337100) (Q8IDW1 1-305): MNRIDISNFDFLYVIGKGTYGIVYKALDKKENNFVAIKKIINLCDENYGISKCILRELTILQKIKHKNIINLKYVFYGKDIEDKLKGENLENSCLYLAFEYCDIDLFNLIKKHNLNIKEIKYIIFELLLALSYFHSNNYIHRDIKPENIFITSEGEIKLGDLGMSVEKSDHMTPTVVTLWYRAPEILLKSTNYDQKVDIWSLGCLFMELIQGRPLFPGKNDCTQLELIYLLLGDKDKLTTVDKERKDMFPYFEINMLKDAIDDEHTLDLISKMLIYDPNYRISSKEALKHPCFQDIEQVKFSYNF

CC(Oc1ccc(Cl)cc1)C(=O)Nc1cc(C(F)(F)F)ccc1-n1cncn1 (configuration not stated)
inactive: inhibition [2] -2% | inhibition [3] 2% | outcome [5] | outcome [6] | outcome [7] | outcome [8]
active: growth inhibition [1] 98% | growth inhibition [4] 99%

COc1ccc2nccc([C@H](O)CN3CCC(NCc4ccc5c(c4C)OCCO5)CC3)c2n1
inactive: growth inhibition [1] 6% | inhibition [2] 26% | inhibition [3] 4% | outcome [5] | outcome [6] | outcome [7] | outcome [8]
active: growth inhibition [4] 94%

COC(=O)Nc1ccc(-c2ccc(C(=O)NC3CCN(C[C@H](O)c4ccnc5ccc(OC)cc45)CC3)cc2)c(C)c1
active: growth inhibition [1] 97% | growth inhibition [4] 100%
inactive: inhibition [2] 32% | inhibition [3] -2% | outcome [5] | outcome [6] | outcome [7] | outcome [8]

O=C(N[C@H](Cc1ccc(Cl)cc1)C(=O)N1CCN(c2ccnc3cc(Cl)ccc23)CC1)[C@H]1Cc2ccccc2CN1
inactive: growth inhibition [1] 41% | inhibition [2] 16% | inhibition [3] 5% | outcome [5] | outcome [6] | outcome [7] | outcome [8]
active: growth inhibition [4] 85%

CC1CN(c2cc(=O)n(Cc3ccc(NC(=O)Nc4ccc(-c5ccccc5)cc4)cc3)cn2)CC(C)N1 (configuration not stated)
inactive: growth inhibition [1] 20% | inhibition [2] 0% | inhibition [3] -1% | outcome [5] | outcome [6] | outcome [7] | outcome [8]
active: growth inhibition [4] 87%

Cc1noc(C)c1-c1cccc(CNCc2cccc(-c3ccc(-c4nc5ccc(C(F)(F)F)cc5[nH]4)s3)c2)c1
active: growth inhibition [1] 95% | growth inhibition [4] 100%
inactive: inhibition [2] 23% | inhibition [3] 0% | outcome [5] | outcome [6] | outcome [7] | outcome [8]

Cc1cc2c(NC(=O)NC3CCN(CCc4ccccc4Cl)CC3)cccc2cn1
active: growth inhibition [4] 102%
inactive: growth inhibition [1] 46% | inhibition [2] 13% | inhibition [3] 0% | outcome [5] | outcome [6] | outcome [7] | outcome [8]

NC(N)=NCCCN(Cc1ccccc1)c1ccc(Cl)cc1
active: growth inhibition [1] 98% | growth inhibition [4] 100%
inactive: inhibition [2] -9% | inhibition [3] -7% | outcome [5] | outcome [6] | outcome [7] | outcome [8]

CN(C)C(=NCCCCCCN=C(/N=C(/N)Nc1ccc(Cl)cc1)N(C)C)/N=C(/N)Nc1ccc(Cl)cc1
active: growth inhibition [1] 98% | growth inhibition [4] 97%
inactive: inhibition [2] 11% | inhibition [3] 4% | outcome [5] | outcome [6] | outcome [7] | outcome [8]

COc1cc(NCCCNCc2cn(Cc3cc(Br)cc(Br)c3)c3ccccc23)nc2ccccc12
inactive: inhibition [3] 4% | outcome [5] | outcome [6] | outcome [7] | outcome [8]
active: growth inhibition [1] 85% | inhibition [2] 99% | growth inhibition [4] 100%

Cc1cc(N[C@@H](CC(C)C)C(=O)Nc2ccccc2)nc(NCCc2ccc(F)cc2)n1
inactive: inhibition [2] 8% | inhibition [3] 4% | outcome [5] | outcome [6] | outcome [7] | outcome [8]
active: growth inhibition [1] 94% | growth inhibition [4] 101%

COc1ccc(Nc2ncc3c(-c4cccc(NC(=O)c5ccccc5)c4)c[nH]c3n2)cc1OC
inactive: inhibition [3] -7% | outcome [5] | outcome [6] | outcome [7] | outcome [8]
active: growth inhibition [1] 95% | inhibition [2] 54% | growth inhibition [4] 101%

COc1ccc(N2CCN(CCCCNC(=O)c3ccc(NC(=O)c4cc(Cl)cc(Cl)c4)cc3)CC2)c(OC)c1
active: growth inhibition [1] 84% | growth inhibition [4] 100%
inactive: inhibition [2] 21% | inhibition [3] 2% | outcome [5] | outcome [6] | outcome [7] | outcome [8]

CCOc1cc(C(=O)N[C@@H](Cc2ccccc2)[C@H](O)CNCc2cc(OC)cc(OC)c2)cc(N2CCCC2=O)c1
inactive: inhibition [2] 0% | inhibition [3] 4% | outcome [5] | outcome [6] | outcome [7] | outcome [8]
active: growth inhibition [1] 63% | growth inhibition [4] 94%

Cc1cccc2[nH]c(-c3ccc(-c4cccc(CNCc5ccccc5)c4)cc3)nc12
inactive: inhibition [2] 3% | inhibition [3] -1% | outcome [5] | outcome [6] | outcome [7] | outcome [8]
active: growth inhibition [1] 52% | growth inhibition [4] 102%

Cc1ccc(NC(=O)Nc2ccc(I)c(OCCN(C)C)c2)cc1Cl
inactive: growth inhibition [1] 22% | inhibition [2] 11% | inhibition [3] -4% | outcome [5] | outcome [6] | outcome [7] | outcome [8]
active: growth inhibition [4] 98%

FC(F)(F)c1cccnc1N1CCC(Nc2nc3ccc(Cl)cc3[nH]2)CC1
inactive: growth inhibition [1] 39% | inhibition [2] 32% | inhibition [3] -2% | outcome [5] | outcome [6] | outcome [7] | outcome [8]
active: growth inhibition [4] 93%

COc1c(C2CCN(CCCCNC(=O)c3cc(-c4ccc(Cl)cc4)[nH]c3C)CC2)ccc2c1CCCC2
inactive: inhibition [3] -6% | outcome [5] | outcome [6] | outcome [7] | outcome [8]
active: growth inhibition [1] 91% | inhibition [2] 53% | growth inhibition [4] 100%

CO/C(=C\C=C\c1cc2cc(Cl)c(Cl)cc2[nH]1)C(=O)NCCCN1CCN(c2cccc(O)c2)CC1
inactive: inhibition [2] 46% | inhibition [3] -2% | outcome [5] | outcome [6] | outcome [7] | outcome [8]
active: growth inhibition [1] 100% | growth inhibition [4] 91%
